The panel holds about 83,000 compounds, 20% with a hit somewhere; the sample as a whole holds those more often.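 Treatment: one concentration, 48 hours, 96-well format. Scoring: percent growth, with anything below 10 considered active.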 Values without a mark were called inactive. The source made the active and inactive calls.
Experiments:
Test in all cases: NCI-60 one-dose screen, 48 h (100 = growth as untreated, 0 = no growth, -100 = all killed)
Conditions in all cases: 10 µM unless noted
NCI-H23 lung = tested on: NCI-H23 lung
NCI-H226 lung = tested on: NCI-H226 lung
NCI-H322M lung = tested on: NCI-H322M lung
HOP-62 NSCLC = tested on: HOP-62 NSCLC
NCI-H460 lung = tested on: NCI-H460 lung
HOP-92 NSCLC = tested on: HOP-92 NSCLC
NCI-H522 lung = tested on: NCI-H522 lung
A549/ATCC NSCLC = tested on: A549/ATCC NSCLC
786-0 renal = tested on: 786-0 renal
COLO 205 colon = tested on: COLO 205 colon
DU-145 prostate = tested on: DU-145 prostate
K-562 leukemia = tested on: K-562 leukemia
MALME-3M melanoma = tested on: MALME-3M melanoma
MDA-MB-231 breast = tested on: MDA-MB-231 breast
SF-268 CNS = tested on: SF-268 CNS
SF-295 CNS = tested on: SF-295 CNS
SF-539 CNS = tested on: SF-539 CNS
UACC-257 melanoma = tested on: UACC-257 melanoma
M14 melanoma = tested on: M14 melanoma

Q: How did the growth (NCI-H23 lung) turn out when `CCCCCCCCN1C(=O)/C(=c2\sc3n(c2=O)C2C(NN=3)N(CC)C(=O)N2CC)c2ccccc21` (centres undefined) was run?
A: 79.1%

Q: What about the growth (NCI-H226 lung) of the same molecule?
A: 91.9%

Q: What about the growth (NCI-H322M lung) of the same molecule?
A: 83%

Q: And the growth (HOP-62 NSCLC)?
A: 47.3%

Q: What about the growth (NCI-H460 lung) of the same molecule?
A: 88%

Q: And the growth (HOP-92 NSCLC)?
A: 62.7%

Q: And the growth (NCI-H522 lung)?
A: 66.6%

Q: And the growth (A549/ATCC NSCLC)?
A: 75.9%

Q: What about the growth (786-0 renal) of the same molecule?
A: 65.7%

Q: What about the growth (COLO 205 colon) of the same molecule?
A: 104%

Q: And the growth (DU-145 prostate)?
A: 97.8%

Q: What about the growth (K-562 leukemia) of the same molecule?
A: 92.6%

Q: And the growth (MALME-3M melanoma)?
A: 82.6%

Q: And the growth (MDA-MB-231 breast)?
A: 71.5%

Q: What about the growth (SF-268 CNS) of the same molecule?
A: 65.3%

Q: What about the growth (SF-295 CNS) of the same molecule?
A: 73%

Q: What about the growth (SF-539 CNS) of the same molecule?
A: 59.9%

Q: What about the growth (UACC-257 melanoma) of the same molecule?
A: 96.3%

Q: What about the growth (M14 melanoma) of the same molecule?
A: 95.4%

Q: Which growth (NCI-H23 lung) does the source give for `O=c1nc2n(nc1/C=C/c1ccco1)CC(c1ccc(Cl)cc1)=NN2` here?
A: 93%

Q: And the growth (NCI-H226 lung)?
A: 100%

Q: What about the growth (NCI-H322M lung) of the same molecule?
A: 84.2%

Q: And the growth (HOP-62 NSCLC)?
A: 82.9%

Q: What about the growth (NCI-H460 lung) of the same molecule?
A: 108%

Q: And the growth (HOP-92 NSCLC)?
A: 87.6%

Q: What about the growth (NCI-H522 lung) of the same molecule?
A: 79.4%

Q: What about the growth (A549/ATCC NSCLC) of the same molecule?
A: 104%

Q: And the growth (786-0 renal)?
A: 95.7%

Q: And the growth (COLO 205 colon)?
A: 110%

Q: And the growth (DU-145 prostate)?
A: 115%

Q: And the growth (K-562 leukemia)?
A: 53.6%

Q: What about the growth (MALME-3M melanoma) of the same molecule?
A: 92%

Q: And the growth (MDA-MB-231 breast)?
A: 117%

Q: What about the growth (SF-268 CNS) of the same molecule?
A: 109%

Q: And the growth (SF-295 CNS)?
A: 97.9%

Q: And the growth (SF-539 CNS)?
A: 104%

Q: What about the growth (UACC-257 melanoma) of the same molecule?
A: 104%

Q: What about the growth (M14 melanoma) of the same molecule?
A: 104%

Q: What does the source list for `CCCCCCCCCCCCCCCC(=O)OC[C@@]1(O)C[C@@]23CC[C@@H]4C(C)(C)CCC[C@@]4(C)[C@@H]2CC[C@H]1C3`?
A: growth (NCI-H23 lung): 102%; growth (NCI-H226 lung): 98.3%; growth (NCI-H322M lung): 114%; growth (HOP-62 NSCLC): 106%; growth (NCI-H460 lung): 98.4%; growth (HOP-92 NSCLC): 117%; growth (NCI-H522 lung): 89.3%; growth (A549/ATCC NSCLC): 103%; growth (786-0 renal): 27.9%; growth (COLO 205 colon): 112%; growth (DU-145 prostate): 108%; growth (K-562 leukemia): 59.3%; growth (MALME-3M melanoma): 112%; growth (MDA-MB-231 breast): 96%; growth (SF-268 CNS): 110%; growth (SF-295 CNS): 111%; growth (SF-539 CNS): 108%; growth (UACC-257 melanoma): 104%; growth (M14 melanoma): -51.8% (active)

Q: What does the source list for `Cn1c(COC(=O)NCCN2CCOCC2)nc2c(N3CCOCC3)nc(-c3ccccc3)nc21`?
A: growth (NCI-H23 lung): -48.2% (active); growth (NCI-H226 lung): -65% (active); growth (NCI-H322M lung): 69%; growth (HOP-62 NSCLC): 23.2%; growth (NCI-H460 lung): 1.27% (active); growth (HOP-92 NSCLC): -62.8% (active); growth (NCI-H522 lung): -44.6% (active); growth (A549/ATCC NSCLC): 30.7%; growth (786-0 renal): -83.9% (active); growth (COLO 205 colon): -45.7% (active); growth (DU-145 prostate): -81.6% (active); growth (K-562 leukemia): 0.451% (active); growth (MALME-3M melanoma): -91.9% (active); growth (MDA-MB-231 breast): -88.9% (active); growth (SF-268 CNS): -36.8% (active); growth (SF-295 CNS): 57%; growth (SF-539 CNS): -98.7% (active); growth (UACC-257 melanoma): -46.6% (active); growth (M14 melanoma): -75.9% (active)

Q: What does the source list for `O=C1/C(=C/c2ccc(O)cc2)COc2ccc(-c3ccccc3)cc21`?
A: growth (NCI-H23 lung): 95.9%; growth (NCI-H226 lung): 102%; growth (NCI-H322M lung): 94.1%; growth (HOP-62 NSCLC): 80.1%; growth (NCI-H460 lung): 66%; growth (HOP-92 NSCLC): 84.5%; growth (NCI-H522 lung): 84.2%; growth (A549/ATCC NSCLC): 90.4%; growth (786-0 renal): 21.4%; growth (COLO 205 colon): 90.7%; growth (DU-145 prostate): 59.7%; growth (K-562 leukemia): 39.3%; growth (MALME-3M melanoma): 116%; growth (MDA-MB-231 breast): 94.6%; growth (SF-268 CNS): 69.1%; growth (SF-295 CNS): 89.8%; growth (SF-539 CNS): 90.7%; growth (UACC-257 melanoma): 92.7%; growth (M14 melanoma): 86.6%

Q: Which results are given for `COc1ccc(Cl)cc1NC(=O)c1c(NC(=O)C(F)(F)C(F)(F)F)sc2c1CCCCC2`?
A: growth (NCI-H23 lung): -5.14% (active); growth (NCI-H226 lung): -5.37% (active); growth (NCI-H322M lung): 12%; growth (HOP-62 NSCLC): -14.6% (active); growth (NCI-H460 lung): 3.45% (active); growth (HOP-92 NSCLC): -32.7% (active); growth (NCI-H522 lung): -0.0876% (active); growth (A549/ATCC NSCLC): 7.89% (active); growth (786-0 renal): -13.8% (active); growth (COLO 205 colon): -32.9% (active); growth (DU-145 prostate): 19.3%; growth (K-562 leukemia): 17.6%; growth (MALME-3M melanoma): -24.5% (active); growth (MDA-MB-231 breast): -18.6% (active); growth (SF-268 CNS): 6.13% (active); growth (SF-295 CNS): -25.2% (active); growth (SF-539 CNS): 4.26% (active); growth (UACC-257 melanoma): -16.5% (active); growth (M14 melanoma): 0.83% (active)

— PubChem BioAssay (NCI)
